According to ChEMBL document CHEMBL3988442, “University of Dundee, Small-Polar-MMV Screening Library” (2021):
Out of some 48,000 compounds screened, about 13,000 (27%) showed an effect of 50% or more. The list shows a part of the results.

What follows are molecules tested on Wolbachia pipientis (assay: Anti-Wolbachia Cell-Based Screen). Conditions: 5 µM.
Type: functional
Set-up: scale not given: in the data most compounds retested in dose-response had high values

SMILES | Percent Effect [%]
C[C@@H]1CN(C(=O)Cc2ccsc2)C[C@]12CCN(CCN(C)C)C2=O | 171.4
CN(C)C(C(=O)N1Cc2ccccc2C1)c1ccccc1F (stereo not given) | -6.272
NC[C@H]1CC[C@H](C(NC(=O)C2CC2)c2ccccn2)CC1 (stereo not given in full) | 117.5
COc1ccc2c(c1)C1(CCN(Cc3nccs3)CC1)N(C)CC2.O=C(O)C(F)(F)F.O=C(O)C(F)(F)F | 6.008
Cc1cc(CN2CCC(CNC(=O)c3ccc4[nH]cnc4c3)C2)[nH]n1 (stereo not given) | 4.896
O=C(c1ccc(-n2cnnn2)cc1)N1CCCC(n2ccnc2)C1 (stereo not given) | 90.08
COCCO[C@H]1CCN(C(=O)c2cnccn2)[C@H]1Cc1ccncc1 | -26.79
CC(=O)Nc1c(C)cnn1Cc1cc(F)ccc1F | -3.865
CC1(C)CC(N2Cc3nc(N)ncc3C2=O)CC(C)(C)N1 | -10.52
CCc1csc(C2CCCN(C(=O)CCn3cc(C)cn3)C2)n1 (stereo not given) | -1.231
COCC(=O)NC1CC2(CCN(CCN(C)C)CC2)c2ccccc21 (stereo not given) | 87.88
CC1(C)O[C@@](C)([C@H]2CC3(CCN(c4cnccn4)CC3)CO2)CC[C@@H]1O | 106.3
O=C(CN1CCCC(c2ncc[nH]2)C1)NCC(F)(F)F (stereo not given) | -4.538
Cc1nn(C)c(C)c1OCC(=O)NCC(O)Cc1ccccc1 (stereo not given) | -7.018
Cc1cccn2c(=O)cc(CSCC(=O)Nc3nnc(C(C)C)s3)nc12 | 100.1
COCC1CC2(CCN(C(=O)c3ccc(C)nc3)CC2)CO1.O=C(O)C(F)(F)F (stereo not given) | -3.949
COC(=O)CCc1c(C)nn(-c2nc(C)cc(=O)[nH]2)c1C | 2.472
Nc1ncccc1C(=O)NCc1cccc(Br)c1 | 158
CCS(=O)(=O)N1CCc2ccc(NC(=O)Nc3ccc(F)cc3F)cc21 | 3.435
CC(=O)N[C@@H]1CN(Cc2ccccc2C(=O)O)C[C@H]1C(C)C | -2.27
CN(C)c1ccc(-c2cc(C(=O)O)cc(S(=O)(=O)NC3CC3)c2)cc1 | -6.079
COc1cc(CNC2CCc3nc(C)nn3C2)cc2c1OCO2 (stereo not given) | 104.6
CCOCC(=O)N1CCCn2c(nnc2Cn2cccc2)C1 | 93.36
O=C1CC[C@H]2CN(c3ncc(F)cn3)CC[C@H]2N1CCc1ccccc1 | -8.563

SMILES | Percent Effect [%]
COc1ncccc1CNC(=O)c1cc(F)cc(Br)c1 | 12.35
CN1CCC/C1=N\S(=O)(=O)c1ccc(NC(=O)c2ccc(Cl)cc2)cc1 | 101.2
Cc1nccn1CCC(=O)N1CCCN(CCCc2ccccc2)CC1 | 9.498
CC(C)C(C(N)=O)c1cccc(Cl)c1 (stereo not given) | -0.9613
CCOc1ccc(Cl)c(C(=O)N2CCN(c3ccncc3)CC2)n1 | 119.1
CSc1ccc(-n2ccnc2-c2cc3n(n2)CCNC3)cc1 | -5.547
COc1ccccc1CN(C)c1nc2c(cnn2C)c(=O)[nH]1 | -4.184
CC(C)NC(=O)COc1cccc(-c2nc(C(C)C)no2)c1 | 105.1
Cn1ccnc1C(=O)N1CCC2(CCN2c2ncccn2)C1.O=C(O)C(F)(F)F (stereo not given) | 99.87
CCN1CCC2(CC1)CC(NC(=O)c1c[nH]cn1)c1ccccc1O2 (stereo not given) | -7.488
CC(=O)Nc1ccc(C(=O)N2CCOc3nc(C)ccc32)cc1 | -10.66
CS(=O)(=O)CCC(=O)Nc1cc(Cl)c(Cl)cn1 | -8.334
COCCN(C)CCN1CC2(CCN(C3CCOCC3)CC2)OC1=O | -18.87
O=C(c1ccoc1)N1CCn2cnc(COCC3CC3)c2C1 | -6.66
CCCc1ccc(C(=O)N2CCc3c(nc(C)nc3N(C)C)C2)cc1 | 96.2
CCOc1ccc(Cl)cc1C(C(=O)O)N1CCOCC1 (stereo not given) | -18.5
Cn1cc(CN2C[C@@H](NC(=O)c3cscn3)[C@H]3OCCC[C@H]32)cn1.O=C(O)C(F)(F)F.O=C(O)C(F)(F)F | -10.62
Cc1nc(C)n(CC2CCCN2CC(=O)Nc2cc(C(C)C)no2)n1 (stereo not given) | -1.165
Cc1cc(NC(=O)NCCc2ccccc2)n(C)n1 | -5.779
Cc1ncnc2c1CCN(c1ccccn1)CC2.O=C(O)C(F)(F)F | -1.048
Cc1nnc2n1CCN(C(=O)c1ccn(-c3cccc(F)c3)n1)C2 | 108.9
COc1cccc(-c2c[nH]c(C3CCCN3)n2)c1.Cl.Cl (stereo not given) | -13.27
COc1cc(NC(=O)NC(C2CC2)C2CC2)ccc1N1CCOC1=O | -4.711
CCn1cc2c(n1)CN(Cc1ccoc1)CC2COCC1CC1.O=C(O)C(F)(F)F (stereo not given) | -14.5

SMILES | Percent Effect [%]
Cn1ccnc1CN(CCO)C(=O)c1cc2ccccc2o1 | 4.663
Cc1ncsc1C(=O)N1CCCC(c2noc(C(C)C)n2)C1 (stereo not given) | -0.9065
CCOc1ccccc1C(=O)N1CCCC1c1ncc2c(n1)CCNC2.Cl (stereo not given) | 7.885
Cc1cc(CNc2ccc(-c3nc(C4CC4)no3)cn2)no1 | -5.978
COc1ccc2c3c1CN(C(=O)N(C)C)CC3=CC(C)(C)CO2 | 71.28
COCCN1CC[C@H](O)[C@@H]1Cc1ccccc1.O=C(O)C(F)(F)F | -7.454
Cn1ccnc1CN1CCC(Cc2ccccn2)CC1 | 101.7
CN1N=C(C(=O)N2CCCC(CCc3ccccc3F)C2)CCC1=O (stereo not given) | -18.53
Cc1cccc(C(=O)NCCCN2CCN(c3ccccc3)CC2)c1 | 0.2933
CCNC(=O)CCC(=O)N1CCC(Oc2cc(C)ccc2C)CC1 | 108
Cc1ccc(CNc2ccn(CCC(N)=O)n2)c(Br)c1 | -13.88
CCc1nc(CN(C(C)=O)C2CCN(Cc3cnc(C)cn3)C2)no1 (stereo not given) | -6.946
Cc1ccoc1C(=O)N1CC[C@H]2O[C@@H](C)C[C@H]2C1 | -21.6
CN(Cc1c(F)cccc1Cl)C(=O)CN(C)C1CCc2ccccc21 (stereo not given) | -6.423
O=C(c1cccs1)N1CCN(C(=O)c2ncoc2-c2ccco2)CC1 | -2.664
COCCNC(=O)c1sc2ccccc2c1C1CCC(CN)CC1.Cl (stereo not given) | 140.8
Cc1nc(O)cc(CN2CCC=C(CN(C)C(=O)c3ccco3)C2)n1 | 2.928
Cc1cc(N2CCCC(c3[nH]ncc3Cc3ccccc3)C2)nc(N)n1 (stereo not given) | 51.86
CC(C)CN1CCC(NC(=O)c2ccc(F)cc2I)CC1 | 2.48
COc1ccnc(CN2CC(=O)N(c3ccc(C)cc3)CC2C)c1OC (stereo not given) | -8.096
CCc1cc(NCc2cc3n(n2)CCCN(S(C)(=O)=O)C3)nc(C)n1 | 3.028
CC(=O)NS(=O)(=O)c1ccc2c(c1)N(C)CCC2 | -0.0475
